Source: PubChem BioAssay (NCI)
Compounds without any hit were thinned out: in the full panel of roughly 79,000, 15% have a hit. Unmarked numbers belong to inactive results. Calls of active or inactive are those of the source. Rule as the data show it: active = growth inhibition above about 70%; inactive = the rest.

How the values were obtained:
[1] = NCI Yeast Anticancer Drug Screen. Data for the rad50 strain (AID 155);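 also: 0% = growth of vehicle-only cultures of the same strain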; conditions: S. cerevisiae rad50 strain growth inhibition, hits give high values
Procedure, shortened: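 Vehicle-treated cultures provide the reference for the growth inhibition reported for compound-exposed, repair-deficient yeast.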

[2] = NCI Yeast Anticancer Drug Screen. Data for the mec2-1 strain (AID 157); conditions: S. cerevisiae mec2-1 strain, hits give high values
Procedure, shortened: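 Growth inhibition is read against vehicle-treated controls after compound exposure of the mec2-1 yeast strain, which is defective in DNA damage repair or cell cycle control.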

[3] = NCI Yeast Anticancer Drug Screen. Data for the sgs1 mgt1 strain (AID 161);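 also: 0% = growth of cultures given vehicle only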; conditions: S. cerevisiae sgs1 mgt1 strain, hits give high values
Procedure, shortened: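 Compounds are added to genetically altered yeast, and growth is compared with cultures given vehicle alone to give percent inhibition.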

[4] = NCI Yeast Anticancer Drug Screen. Data for the cln2 rad14 strain (AID 165);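 also: 0% = growth equal to vehicle treated cultures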; conditions: S. cerevisiae cln2 rad14 strain, hits give high values
Procedure, shortened: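 Growth inhibition, relative to vehicle-treated controls, is the read-out. The test organism is a yeast strain with defined genetic alterations, cln2 rad14.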

[5] = NCI Yeast Anticancer Drug Screen. Data for the bub3 strain (AID 167); conditions: S. cerevisiae bub3 mutant strain, hits give high values
Procedure, shortened: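 Mutant yeast screening strain plus compound; vehicle-treated cultures serve as the 0% inhibition reference.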

[6] = NCI Yeast Anticancer Drug Screen. Data for the mlh1 rad18 strain (AID 175); conditions: S. cerevisiae mlh1 rad18 strain growth inhibition, hits give high values
Procedure, shortened: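 Cells of a genetically altered yeast strain, deficient in DNA damage repair, were treated with compound. Their growth was then compared with that of vehicle-treated cultures to give inhibition.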

[7] = at 5.0 µM (retest, dose inferred, filed as 0.5)
[8] = at 50.0 µM (retest, dose inferred, filed as 5.0)

| SMILES | growth inhibition [1, 7] | growth inhibition [1, 8] | growth inhibition ([1]; at 50.0 µM) | growth inhibition [2, 7] | growth inhibition [2, 8] | growth inhibition ([2]; at 50.0 µM) | growth inhibition [3, 7] | growth inhibition [3, 8] [%] | growth inhibition ([3]; at 50.0 µM) | growth inhibition [4, 7] | growth inhibition [4, 8] | growth inhibition ([4]; at 50.0 µM) | growth inhibition [5, 7] | growth inhibition [5, 8] | growth inhibition ([5]; at 50.0 µM) | growth inhibition [6, 7] | growth inhibition [6, 8] | growth inhibition ([6]; at 50.0 µM) |
| --- | --- | --- | --- | --- | --- | --- | --- | --- | --- | --- | --- | --- | --- | --- | --- | --- | --- | --- |
| CC(=O)N(C)c1ccc2c(c1)Cc1ccccc1-2 | 2% | 34% | 42.6% | 1% | 21% | 27.4% | 1% | 36 | 42.7% | -2% | 16% | 14.8% | 16% | 86% (active) | 58.3% | -2% | 30% | 23.1% |
| Cc1cc2nc(-c3ccccc3[N+](=O)[O-])[nH]c2cc1C | -3% | 20% | 21.6% | -7% | 7% | -0.15% | -6% | 61 | 41.1% | -3% | -1% | -73.7% | 6% | 55% | 16.3% | 2% | 56% | 3.2% |
| CCC(C)(C)c1cc(Br)c(NS(=O)(=O)c2ccc(NC(C)=O)cc2)c(Br)c1 | 5% | 80% (active) | -6.75% | 13% | 65% | 8.05% | -9% | 35 | -0.45% | 9% | 78% (active) | 6.85% | -3% | 62% | 6.5% | 8% | 42% | 20.5% |
| CCC(c1ccc(O)cc1)C(CC)c1ccc(OCC(N)=O)cc1 (configuration not stated) | 10% | -5% | 90.1% (active) | 0% | -10% | 80.5% (active) | -16% | 7 | 89.8% (active) | -18% | -22% | 78.8% (active) | -15% | 27% | 93% (active) | 20% | 44% | 91.3% (active) |
| COc1cc(/C=C/C(=O)Sc2ccccc2)cc(OC)c1O | 1% | 47% | 74.7% (active) | 0% | 58% | 58.6% | -3% | 60 | 59.2% | 2% | 38% | 75.7% (active) | 2% | 70% (active) | 51% | -2% | 58% | 50.6% |
| CCNc1ncnc2c1ncn2Cc1ccco1 | -4% | 0% | -1.1% | -3% | 0% | 1.4% | -7% | -3 | 4.8% | 1% | -6% | 71.3% (active) | -2% | 1% | -4.05% | 1% | 1% | -2% |
| CCOC(=O)C12CCSC1C1(C#N)C(C#N)=CC2(N=P(c2ccccc2)(c2ccccc2)c2ccccc2)n2c(=O)n(-c3ccccc3)c(=O)n21 (configuration not stated) | 45% | 29% | 68% | 93% (active) | 18% | 39.9% | 28% | 8 | 59.9% | 32% | 34% | 58.5% | 96% (active) | 46% | 88.5% (active) | 46% | 31% | 53.9% |
| Cc1cc(N2C(=O)CCSC2=S)ccc1Cl | 88% (active) | 28% | 90.9% (active) | 7% | 27% | 88.8% (active) | 48% | 43 | 90.6% (active) | 47% | 43% | 54.5% | 45% | 71% (active) | 86% (active) | 82% (active) | 18% | 87.5% (active) |
| Cc1cc(N)c2cc(NC(=O)Nc3ccc4nc(C)cc(N)c4c3)ccc2n1 | 100% (active) | 100% (active) | 99% (active) | 100% (active) | 99% (active) | 99% (active) | 99% (active) | 67 | 99% (active) | 99% (active) | 100% (active) | 95.3% (active) | 99% (active) | 99% (active) | 98.7% (active) | 99% (active) | 99% (active) | 98.5% (active) |
